Laboratory results taken from PubChem BioAssay (NCATS).
Records with an inconclusive call do not appear. A call without a number means that no potency is given here. Active and inactive are the calls of the source. Calls follow the shape of the dose curve; as a rule, active = well fitted curve in the direction sought with a large enough effect; inconclusive = small, poorly fitted or top-dose-only effect, or another doubt; inactive = no such curve, though single readings can be large; an effect the other way counts as inactive or inconclusive.

What was measured:
[1] = Cell Viability - LYMP2-015 (AID 971); conditions: LYMP2-015 lymphoblastoid cell viability; series mostly up to 92.2 µM; also: nearly all actives have a fitted effect of over 55% in size
In short: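 Cells are seeded at 2500 per well and incubated 5 hr at 37 C. Compounds are added across a concentration series for 24 hr at 37 C. CellTiter-Glo is added, and luminescence is read after 30 min at room temperature.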

[2] = Cell Viability - LYMP2-017 (AID 972); conditions: LYMP2-017 lymphoblastoid cell viability; series mostly up to 92.2 µM; also: nearly all actives have a fitted effect of over 55% in size
In short: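 Cytotoxicity is scored as a concentration-dependent drop in cellular ATP in a human lymphoblastoid line after 24 hr treatment at 37 C. Values are AC50s from Hill-equation modelling.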

[3] = Cell Viability - LYMP2-019 (AID 973); conditions: LYMP2-019 lymphoblastoid cell line viability; series mostly up to 92.2 µM; also: nearly all actives have a fitted effect of over 55% in size
In short: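 Cytotoxicity is scored as a concentration-dependent drop in cellular ATP after cells (2500/well) receive compound for 24 hr at 37 C. Tetraoctylammonium bromide serves as positive control.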

[4] = Cell Viability - LYMP2-021 (AID 974); conditions: LYMP2-021 lymphoblastoid cells viability; series mostly up to 92.2 µM;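 also: compound exposure lasts 24 hours at 37 °C; nearly all actives have a fitted effect of over 55% in size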
In short: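 Loss of cellular ATP, measured with a luciferase-based CellTiter-Glo readout, serves as the toxicity signal in human lymphoblastoid cells treated for 24 hours at 37 C. Potency is reported as AC50 from a standard Hill model.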

[5] = Cell Viability - LYMP2-023 (AID 975); conditions: LYMP2-023 lymphoblastoid cell viability; series mostly up to 92.2 µM
In short: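 Steps: seed 2500 human lymphoblastoid cells per well, incubate 5 hr at 37 C, add compound for 24 hr at 37 C, add CellTiter-Glo, hold 30 min at room temperature, read luminescence. AC50 derived by Hill modelling.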

[6] = Cell Viability - LYMP2-025 (AID 976); conditions: LYMP2-025 lymphoblastoid cell viability; series mostly up to 92.2 µM
In short: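 Acute cytotoxicity is scored as a concentration-dependent fall in intracellular ATP, measured by luciferase luminescence, in human lymphoblastoid LYMP2-025 cells exposed to compound for 24 hours at 37 C. AC50 values come from standard Hill fits.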

[7] = Cell Viability - LYMP2-007 (AID 979); conditions: LYMP2-007 lymphoblastoid cell viability; series mostly up to 92.2 µM;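 also: cells exposed to compound for 24 h before reading; nearly all actives have a fitted effect of over 60% in size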
In short: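 Cells are seeded at 2500 per well and rested 5 hr. Compounds are then added over a concentration series for 24 hr at 37 C. CellTiter-Glo is added for 30 min at room temperature before luminescence reading.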

[8] = Cell Viability - LYMP2-010 (AID 981); conditions: LYMP2-010 lymphoblastoid cell viability, qHTS; series mostly up to 92.2 µM; also: nearly all actives have a fitted effect of over 55% in size; also: potency is read from the fitted curve at half-maximal effect
In short: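 Steps: seed 2500 LYMP2-010 cells per well; incubate 5 hr at 37 C; add compound; incubate 24 hr at 37 C; add CellTiter-Glo, wait 30 min at room temperature; read luminescence. Concentration-response fitted to Hill equation for AC50.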

[9] = Cell Viability - LYMP2-012 (AID 982); conditions: LYMP2-012 lymphoblastoid cell viability qHTS; series mostly up to 92.2 µM
[10] = Cell Viability - LYMP2-014 (AID 983); conditions: LYMP2-014 lymphoblastoid cells, viability qHTS; series mostly up to 92.2 µM; also: nearly all actives have a fitted effect of over 50% in size
In short: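 Cells are plated at 2500/well and left 5 hr at 37 C. Compounds are added across a concentration range and incubated 24 hr at 37 C in complete medium. CellTiter-Glo is added, and luminescence is read after 30 min at room temperature.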

[11] = Cell Viability - LYMP2-016 (AID 984); conditions: LYMP2-016 lymphoblastoid cell viability, qHTS; series mostly up to 92.2 µM; also: nearly all actives have a fitted effect of over 55% in size
In short: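 Concentration-dependent ATP depletion measured in LYMP2-016 lymphoblastoid cells, 24 h, 37 C; luciferase-based luminescent detection; Hill-equation AC50.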

[12] = Cell Viability - LYMP2-018 (AID 985); conditions: LYMP2-018 lymphoblastoid cells, viability (qHTS); series mostly up to 92.2 µM;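 also: compound exposure lasted 24 hr at 37 °C; nearly all actives have a fitted effect of over 50% in size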
In short: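 Seed 2500 lymphoblastoid cells per well, incubate 5 hr at 37 C, add compound and incubate 24 hr at 37 C, add CellTiter-Glo, wait 30 min at room temperature, then read luminescence.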

[13] = Cell Viability - LYMP2-026 (AID 989); conditions: LYMP2-026 lymphoblastoid cell viability, qHTS; series mostly up to 92.2 µM; also: nearly all actives have a fitted effect of over 50% in size
In short: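 Cells are seeded at 2500 per well and held 5 hr at 37 C. Compounds are added in concentration series for 24 hr, then CellTiter-Glo reagent is applied and luminescence read.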

[14] = Cell Viability - LYMP2-002 (AID 977); conditions: LYMP2-002 lymphoblastoid cell viability, qHTS; series mostly up to 92.2 µM;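 also: compound exposure lasted 24 h at 37 °C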
In short: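 Human lymphoblastoid cells (2500/well) in complete medium were preincubated 5 hr at 37 C, then exposed to compounds for 24 hr at 37 C. Intracellular ATP was read by CellTiter-Glo luminescence; AC50 came from Hill-equation concentration-response fits.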

[15] = Cell Viability - LYMP2-006 (AID 978); conditions: LYMP2-006 lymphoblastoid cell viability, qHTS; series mostly up to 92.2 µM; also: nearly all actives have a fitted effect of over 60% in size
In short: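 In this cytotoxicity screen, the human lymphoblastoid line grew in complete medium with test compounds for 24 hr at 37 C. Cellular ATP served as the viability signal.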

[16] = Cell Viability - LYMP2-008 (AID 980); conditions: LYMP2-008 lymphoblastoid cell viability, qHTS; series mostly up to 92.2 µM; also: nearly all actives have a fitted effect of over 60% in size
In short: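 Cells seeded at 2500/well and rested 5 hr at 37 C; compounds added over a concentration range and incubated 24 hr at 37 C; CellTiter-Glo added, 30 min at room temperature; luminescence read and AC50 fitted with Hill model.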

[17] = Cell Viability - LYMP2-020 (AID 986); conditions: series mostly up to 92.2 µM; also: nearly all actives have a fitted effect of over 55% in size
In short: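 Seed 2500 cells per well and incubate 5 hr at 37 C. Add compounds at a concentration series and incubate 24 hr at 37 C. Add CellTiter-Glo, wait 30 min at RT, read luminescence, and fit a Hill curve for AC50.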

[18] = Cell Viability - LYMP2-022 (AID 987); conditions: LYMP2-022 lymphoblastoid cell viability; series mostly up to 92.2 µM; also: nearly all actives have a fitted effect of over 55% in size
In short: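 Cells were seeded at 2500 per well, rested 5 hr at 37 C, and treated with titrated compounds for 24 hr at 37 C. Cellular ATP was then quantified by luciferase luminescence, and AC50 values were derived from Hill-modelled concentration-response curves.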

[19] = Cell Viability - LYMP2-024 (AID 988); conditions: LYMP2-024 lymphoblastoid cell viability; series mostly up to 92.2 µM; also: nearly all actives have a fitted effect of over 60% in size
In short: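 qHTS cytotoxicity, human lymphoblastoid line, complete medium; 24 h cpd treatment, 37 C; CellTiter-Glo ATP luminescence readout; tetraoctylammonium bromide positive control; AC50 via Hill fit.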

[20] = molecular target: Alpha-galactosidase A (Homo sapiens) (UniProt P06280); assay: Counterscreen for Glucocerebrosidase Inhibitors: qHTS Assay for Human alpha-Galactosidase at pH 4.5 (AID 992); conditions: purified enzyme, fluorogenic substrate; series mostly up to 76.9 µM
Alpha-galactosidase A (Homo sapiens), sequence (P06280 whole entry, looked up): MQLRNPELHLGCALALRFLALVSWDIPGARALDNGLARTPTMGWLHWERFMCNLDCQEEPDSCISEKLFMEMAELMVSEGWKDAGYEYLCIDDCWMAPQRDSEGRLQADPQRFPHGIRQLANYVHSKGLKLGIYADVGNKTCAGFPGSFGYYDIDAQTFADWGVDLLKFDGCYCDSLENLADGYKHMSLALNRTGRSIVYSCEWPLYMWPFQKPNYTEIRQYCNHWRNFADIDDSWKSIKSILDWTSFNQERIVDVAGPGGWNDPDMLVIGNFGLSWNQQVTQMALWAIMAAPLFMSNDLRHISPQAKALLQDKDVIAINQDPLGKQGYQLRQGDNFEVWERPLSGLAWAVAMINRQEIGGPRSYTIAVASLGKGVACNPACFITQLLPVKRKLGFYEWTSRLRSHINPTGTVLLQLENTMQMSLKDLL
In short: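 Each compound is preincubated briefly with 2 nM enzyme before substrate addition (80 uM); plates then sit 20 min at ambient temperature, are quenched with 1M NaOH/1M glycine, and read fluorometrically.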

Structure (SMILES)	outcome [1]	outcome [2]	outcome [3]	outcome [4]	outcome [5]	outcome [6]	outcome [7]	Potency [8]	outcome [9]	outcome [10]	outcome [11]	outcome [12]	outcome [13]	outcome [14]	outcome [15]	outcome [16]	outcome [17]	outcome [18]	outcome [19]	outcome [20]
Nc1ccccc1N	inactive	inactive	inactive	inactive	inactive	inactive	inactive	15.8 µM (active)	inactive	inactive	inactive	inactive	inactive							
Cc1ccc(N)cc1O	inactive	inactive	inactive	inactive	inactive	inactive	inactive	inactive	inactive	inactive	inactive	inactive	inactive	inactive	inactive	inactive	inactive	inactive	inactive	
CC(=O)O[C@@H]1CC(C)=C2[C@H]1[C@H](C)CC[C@H]2/C=C(\C)C(=O)O	inactive	inactive	inactive	inactive	inactive	inactive	inactive	inactive	inactive	inactive	inactive	inactive	inactive	inactive	inactive	inactive	inactive	inactive	inactive	
CC(=O)O[C@H]1C(=O)[C@@]2(C)[C@H]([C@H](OC(=O)c3ccccc3)[C@]3(O)C[C@H](OC(=O)[C@H](O)[C@@H](NC(=O)c4ccccc4)c4ccccc4)C(C)=C1C3(C)C)[C@]1(OC(C)=O)CO[C@@H]1C[C@@H]2O																				inactive
